Source: PubChem BioAssay (NCATS)
Results filed as inconclusive are left out. Active and inactive are the calls of the source. The call rests on the fitted dose curve; in most records, active means well fitted curve in the direction sought with a large enough effect; inconclusive means small, poorly fitted or top-dose-only effect, or another doubt; inactive means no such curve, though single readings can be large; an effect the other way counts as inactive or inconclusive.

Key:
[1] = qHTS of pediatric cancer cell lines to identify multiple opportunities for drug repurposing: Primary screen for U-2 OS cells (AID 1347096); further: nearly all actives have a fitted effect of over 50% in size
Procedure, shortened: (§1)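 Viability after 48 h compound treatment at 37C, 500-1,000 cells/well, read as ATP luminescence with CellTiter-Glo. Primary screens used 11-point (MIPE, 0.78 nM-46 µM) or 8-point (NPC, 0.59 nM-46 µM) final concentrations; follow-up screens used 11-point dilutions.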

[2] = qHTS of pediatric cancer cell lines to identify multiple opportunities for drug repurposing: Primary screen for SK-N-SH cells (AID 1347098);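 further: DMSO served as neutral control and bortezomib at 2.3 µM as positive control; nearly all actives have a fitted effect of over 65% in size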
Procedure, shortened: (§2)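 Cells (500-1,000/well) rested 5 h, then received compounds for 48 h; metabolically active cells were measured by CellTiter-Glo luminescence. Final concentrations spanned up to 46 µM (MIPE, 11-point) or 0.59 nM-46 µM (NPC, 8-point) in primary screens, 11-point in follow-ups.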

[3] = qHTS of pediatric cancer cell lines to identify multiple opportunities for drug repurposing: Primary screen for NB1643 cells (AID 1347099); further: nearly all actives have a fitted effect of over 50% in size
Procedure, shortened: (§3)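 Cells seeded at 500-1,000 cells/well in growth media, rested 5 hours at 37 degrees C, 5% CO2, then dosed; MIPE compounds at 11-point (from 0.78 nM) and NPC at 8-point (from 0.59 nM) final concentrations. Viability by CellTiter-Glo luminescence after 48 hours.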

[4] = qHTS of pediatric cancer cell lines to identify multiple opportunities for drug repurposing: Primary screen for LAN-5 cells (AID 1347100)
Procedure, shortened: as §1

[5] = qHTS of pediatric cancer cell lines to identify multiple opportunities for drug repurposing: Primary screen for BT-12 cells (AID 1347101); further: nearly all actives have a fitted effect of over 25% in size
Procedure, shortened: as §2

[6] = qHTS of pediatric cancer cell lines to identify multiple opportunities for drug repurposing: Primary screen for Rh18 cells (AID 1347102); further: nearly all actives have a fitted effect of over 65% in size
Procedure, shortened: as §1

[7] = qHTS of pediatric cancer cell lines to identify multiple opportunities for drug repurposing: Primary screen for OHS-50 cells (AID 1347103); further: nearly all actives have a fitted effect of over 40% in size
Procedure, shortened: as §2

[8] = qHTS of pediatric cancer cell lines to identify multiple opportunities for drug repurposing: Primary screen for RD cells (AID 1347104); further: nearly all actives have a fitted effect of over 55% in size
Procedure, shortened: as §3

[9] = qHTS of pediatric cancer cell lines to identify multiple opportunities for drug repurposing: Primary screen for MG 63 (6-TG R) cells (AID 1347105); further: nearly all actives have a fitted effect of over 50% in size
Procedure, shortened: as §3

[10] = qHTS of pediatric cancer cell lines to identify multiple opportunities for drug repurposing: Primary screen for Saos-2 cells (AID 1347097); further: nearly all actives have a fitted effect of over 40% in size
Procedure, shortened: as §3

Measured: Potency

CC(=O)N[C@@H](Cc1ccc(O)cc1)C(=O)O
not listed: [10]
inactive: all other assays above

Cc1cc(-n2nc3ccc(Cl)cc3n2)c(O)c(C(C)(C)C)c1
not listed: [2]
inactive: all other assays above

OC[C@@H](O)[C@@H](O)[C@H](O)[C@H](O)CO
not listed: [10]
inactive: all other assays above

CN1CCCN=C1COC(=O)C(O)(c1ccccc1)C1CCCCC1 (centres undefined)
not listed: [3] | [8]
inactive: all other assays above

COc1ccc(O)cc1
not listed: [10]
inactive: all other assays above

O=C(c1ccccc1)C(O)c1ccccc1 (centres undefined)
not listed: [10]
inactive: all other assays above

COC(=O)N/N=C/c1c[n+]([O-])c2ccccc2[n+]1[O-]
not listed: [2]
inactive: all other assays above

O=C(O)CCC(=O)O
not listed: [2] | [3]
inactive: all other assays above

Nc1ncnc2c1ncn2[C@@H]1O[C@H](COP(=O)(O)O)[C@@H](O)[C@H]1O
not listed: [10]
inactive: all other assays above

C/C(=C(\CCO)SS/C(CCO)=C(\C)N(C=O)Cc1cnc(C)nc1N)N(C=O)Cc1cnc(C)nc1N
not listed: [3]
inactive: all other assays above

Nc1ccc(C(=O)Oc2ccccc2)c(O)c1
not listed: [2] | [7] | [10]
inactive: all other assays above

OC(CCN1CCCC1)(c1ccccc1)C1CCCCC1 (centres undefined)
inactive: [1] | [2] | [4] | [5] | [6] | [9]

OCc1ccc(Cl)cc1Cl
not listed: [2] | [10]
inactive: all other assays above

O=C1CC[C@@H](C(=O)O)N1
not listed: [3] | [10]
inactive: all other assays above

CN(C/C=C/C#CC(C)(C)C)Cc1cccc2ccccc12
not listed: [7] | [9] | [10]
inactive: all other assays above

CC(C(=O)O)c1ccc2c(c1)Cc1cccnc1O2 (centres undefined)
not listed: [10]
inactive: all other assays above

Cc1cccc(C)c1NC(=O)CC12CCCN1CCC2
not listed: [3]
inactive: all other assays above

C/C=C1\[C@H]2C=C(C)C[C@]1(N)c1ccc(=O)[nH]c1C2
not listed: [3]
inactive: all other assays above

Nc1ccncc1N
not listed: [10]
inactive: all other assays above

NCc1ccc(S(N)(=O)=O)cc1
not listed: [10]
inactive: all other assays above

FC(F)(F)C(Cl)Br (centres undefined)
not listed: [3] | [10]
inactive: all other assays above

Cc1cc(=O)[nH]c(=S)[nH]1
not listed: [1] | [10]
inactive: all other assays above

CCN(CC)S(=O)(=O)c1ccc(C(=O)O)cc1
not listed: [1]
inactive: all other assays above

CC1CCc2cc(F)cc3c(=O)c(C(=O)O)cn1c23 (centres undefined)
not listed: [1]
inactive: all other assays above

C1CCN2C[C@@H]3C[C@@H](CN4CCCC[C@@H]34)[C@H]2C1
not listed: [1] | [3]
inactive: all other assays above

CCCCCC(N)=O
not listed: [1] | [3]
inactive: all other assays above
